Inconclusive results are not listed. Active and inactive are the calls of the source. Unless noted, the call rests on the fitted dose curve; in most records, active means well fitted curve in either direction with a large enough effect (not every such curve was filed as active); inconclusive means small, poorly fitted or top-dose-only effect, or another doubt; inactive means flat fitted curve, though single readings scatter.
Key:
[1] = target: Lysosomal acid glucosylceramidase (Homo sapiens) (UniProt P04062); assay: Glucocerebrosidase-p2 (AID 348; in the data active means potency below about 10 µM; further: potency means the concentration at half of the fitted maximal effect); conditions: purified GBA, blue fluorogenic substrate, 40 min
How it was run: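 Compounds titrated from 0.6 nM upwards against 0.2 nM enzyme in pH 5.9 citric acid/KH2PO4, taurocholate, tween-20; blue fluorogenic substrate 80 uM, 40 min room temperature, stopped and read Ex 365/Em 440 for AC50.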

[2] = AP1 Signaling Pathway (AID 357); conditions: ME-180 AP-1-bla reporter, EGF-induced, beta-lactamase ratio, 5 h; at 7.69 µM (top of the series) unless noted; further: on the % scale 0 is the no-effect control and ±100 the full control effect
How it was run: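 Titration-series screen for positive or negative modulators of EC50 EGF-induced signaling in ME-180 cells carrying an AP-1-driven beta-lactamase reporter. After 5 hours at 37 degrees Celsius, CCF4 460nm/530nm emission ratio gave %Activity; AC50 values derived.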

[3] = target: Cytochrome P450 1A2 (Homo sapiens) (UniProt P05177); assay: p450-cyp1a2 (AID 410; calls by dose curve; further: potency means the concentration at half of the fitted maximal effect)
How it was run: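 Inhibition was calculated relative to 57 uM furafylline (full inhibition). The reaction used human CYP1A2 at 20nM with Luciferin-ME at its Km, 100uM, driven by an NADPH-regenerating system for 60 min at room temperature.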

[4] = NFAT Signaling Pathway (AID 444); conditions: Jurkat NFAT-bla M1, carbachol, beta-lactamase ratio, 5 h; at 7.69 µM (top of the series) unless noted;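 further: carbachol stimulus at about its EC50 of 1 µM final; on the % scale 0 is the no-effect control and ±100 the full control effect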
How it was run: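 Jurkat cells carrying an NFAT-driven β-lactamase reporter and co-transfected muscarinic M1 receptor were treated with compound plus carbachol (1 uM final, an EC50 level) for 5 h at 37 °C. CCF4 loading followed for 1 h at RT; 460/530 nm ratio gave %activity.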

[5] = Stat Signaling Pathway (AID 446); conditions: ME-180 SIE beta-lactamase reporter, IL-6 stimulated, 5 h; at 7.69 µM (top of the series) unless noted;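 further: ME-180 cervical cancer cells given 40 pM IL-6 alongside compound; SIE-controlled beta-lactamase reporter measured as 460/530 nm FRET emission ratio; on the % scale 0 is the no-effect control and ±100 the full control effect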
How it was run: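 Screening format detects activators and inhibitors alike: ME-180 SIE-bla cells stimulated at 40 pM IL-6 for 5 hrs with compound, then dual-emission beta-lactamase read at 405 nm excitation.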

[6] = target: Glucocorticoid receptor (Homo sapiens) (UniProt P04150); assay: GR-GFP Redistribution (AID 450;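 active means compounds whose dose series gives a full or clear partial fitted curve of increased nuclear translocation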; further: potency means the concentration at half of the fitted maximal effect); conditions: U2OS GR-GFP nuclear translocation, laser cytometry, 2 h
[7] = target: Glucocorticoid receptor (Homo sapiens) (UniProt P04150); assay: GR-EFC Redistribution (AID 451; calls by dose curve; further: potency means the concentration at half of the fitted maximal effect); conditions: CHO-K1 GR-EFC translocation, beta-gal luminescence, 2 h
How it was run: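 CHO-K1 cells stably expressing nuclear-localized β-gal enzyme acceptor and GR fused C-terminally to the enzyme donor fragment; ligand-driven nuclear translocation restores β-gal by complementation. Compounds titrated up to 46 uM final, 2 h at 37 °C; luminescence read.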

[8] = target: Mitogen-activated protein kinase 10 (Mus musculus) (UniProt Q61831); assay: JNK3 AlphaScreen Assay (AID 530);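 further: kinase came from lysate of stimulated human HepG2 cells; signal reports phosphorylation of biotinylated GST-cJun 1-79 at Ser73 with 10 µM ATP; on the % scale 0 is the no-effect control and ±100 the full control effect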
How it was run: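 JNK3 came from HepG2 lysates pre-activated with IL-1beta and TNF-alpha and phosphorylated biotinylated GST-cJun (1-79) at 10 uM ATP, pH 7.6, room temperature. Compounds were titrated. AlphaScreen signal used anti-phospho-cJun (Ser73) antibody.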

Glucocorticoid receptor (Homo sapiens), sequence (P04150 whole entry, looked up, the tested form may be a part): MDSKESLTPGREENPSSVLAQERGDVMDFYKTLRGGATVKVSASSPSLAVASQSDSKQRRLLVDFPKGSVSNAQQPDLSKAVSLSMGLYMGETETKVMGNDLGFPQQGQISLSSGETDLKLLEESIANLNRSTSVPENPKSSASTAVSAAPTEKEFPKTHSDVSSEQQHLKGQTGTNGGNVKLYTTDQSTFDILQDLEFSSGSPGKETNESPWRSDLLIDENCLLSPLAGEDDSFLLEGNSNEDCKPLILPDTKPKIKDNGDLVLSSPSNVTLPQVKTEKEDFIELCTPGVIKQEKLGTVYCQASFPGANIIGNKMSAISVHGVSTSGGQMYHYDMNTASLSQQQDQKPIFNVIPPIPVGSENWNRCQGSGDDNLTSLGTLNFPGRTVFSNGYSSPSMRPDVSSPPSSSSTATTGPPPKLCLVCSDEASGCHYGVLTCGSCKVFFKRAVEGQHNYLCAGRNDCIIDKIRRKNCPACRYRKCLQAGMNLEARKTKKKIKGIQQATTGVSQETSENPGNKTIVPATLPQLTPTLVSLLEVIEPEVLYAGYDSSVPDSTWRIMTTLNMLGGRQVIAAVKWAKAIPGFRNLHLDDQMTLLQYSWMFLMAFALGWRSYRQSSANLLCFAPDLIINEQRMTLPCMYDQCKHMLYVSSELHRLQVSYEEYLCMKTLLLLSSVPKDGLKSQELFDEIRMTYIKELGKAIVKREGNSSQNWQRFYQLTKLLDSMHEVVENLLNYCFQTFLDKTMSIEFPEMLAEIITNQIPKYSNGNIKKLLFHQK
Lysosomal acid glucosylceramidase (Homo sapiens), sequence (P04062 whole entry, looked up): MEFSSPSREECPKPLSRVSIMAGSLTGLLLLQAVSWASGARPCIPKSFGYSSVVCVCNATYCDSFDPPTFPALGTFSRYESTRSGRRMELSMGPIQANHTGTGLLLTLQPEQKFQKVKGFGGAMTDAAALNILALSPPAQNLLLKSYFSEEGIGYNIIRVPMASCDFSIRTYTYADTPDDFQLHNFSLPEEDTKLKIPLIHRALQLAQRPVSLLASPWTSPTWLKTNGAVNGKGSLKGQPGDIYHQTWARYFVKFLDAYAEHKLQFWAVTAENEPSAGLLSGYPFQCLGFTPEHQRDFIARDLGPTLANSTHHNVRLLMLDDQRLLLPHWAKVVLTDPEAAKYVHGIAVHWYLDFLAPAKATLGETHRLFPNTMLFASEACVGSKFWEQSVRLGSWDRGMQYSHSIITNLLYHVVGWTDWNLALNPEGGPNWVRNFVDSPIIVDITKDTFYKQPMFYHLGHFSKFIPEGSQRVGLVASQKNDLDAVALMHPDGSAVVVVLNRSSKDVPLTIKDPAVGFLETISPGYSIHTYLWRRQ
Cytochrome P450 1A2 (Homo sapiens), sequence (P05177 whole entry, looked up): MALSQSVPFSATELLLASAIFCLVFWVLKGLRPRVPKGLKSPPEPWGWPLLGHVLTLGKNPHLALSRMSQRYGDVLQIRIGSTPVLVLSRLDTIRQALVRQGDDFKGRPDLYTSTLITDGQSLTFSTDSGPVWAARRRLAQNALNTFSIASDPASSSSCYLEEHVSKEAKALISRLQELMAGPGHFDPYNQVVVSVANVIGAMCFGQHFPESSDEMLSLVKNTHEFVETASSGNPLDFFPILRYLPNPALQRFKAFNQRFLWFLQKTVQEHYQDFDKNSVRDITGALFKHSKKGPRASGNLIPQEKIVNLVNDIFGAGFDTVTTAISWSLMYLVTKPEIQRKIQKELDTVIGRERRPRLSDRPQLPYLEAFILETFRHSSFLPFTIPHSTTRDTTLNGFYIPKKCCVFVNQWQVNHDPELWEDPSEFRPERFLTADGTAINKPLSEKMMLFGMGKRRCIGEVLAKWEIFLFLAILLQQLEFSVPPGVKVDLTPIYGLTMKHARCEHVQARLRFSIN

CN(N=O)c1ccc(/C=C\c2ccnc3ccccc23)cc1
inactive: Potency [1] > 11.4 µM | activity change, negative = inhibition [2] -0.154% | activity change, negative = inhibition [4] 7.28% | activity, negative = inhibition [5] -0.754% | Potency [6] > 46 µM | Potency [7] > 9.22 µM | Potency [8]
active: Potency [3] 0.158 µM
